Laboratory results from PubChem BioAssay AID1259415 (National Center for Advancing Translational Sciences (NCATS), 2018).
The campaign covered roughly 410,000 compounds. About 18,000 (4.4%) were called active. Not shown: some 7% with an inconclusive outcome. Shown is part of a subset that was picked to be rich in actives. A number with no mark means an inactive call. No stated cut-off is given here; in the data, active means activity change below about -60%; inconclusive means no clear call, values can overlap the other calls; inactive means above about -39%.

experiment: qHTS Assay for inhibitors of the human cytomegalovirus (HCMV); conditions: HFF cells, HCMV-luciferase reporter, 72 h; at 57.5 µM; stronger effect = lower value
Summary of the method: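 Luciferase read-out from HCMV-luciferase-infected HFFs (MOI 1 PFU/cell) 72 h post infection at 37C; compounds added after 16 h cell attachment; activity normalized between buffer-only basal and Salinomycin (10uM) inhibitor controls.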
On the % scale 0 is the no-effect control and ±100 the full control effect.

SMILES	activity change, negative = inhibition
Cc1cccn2c(=O)c3cc(C(=O)NCCN4CCOCC4)c(=N)n(Cc4cccnc4)c3nc12	-86% (active)
COc1cccc(CNS(=O)(=O)c2csc(C(N)=O)c2)c1	-30.1%
Cc1ccccc1-c1nc(NC(C)C)nc2cc(-c3ccccc3)sc12	-8.38%
COc1ccc2c(c1)c(C(=O)N/N=C/c1cccs1)c(C)n2C	-14.7%
CCC(=O)Nc1ccccc1-c1nc2ccccc2n(CC(=O)Nc2ccc(C)c(C)c2)c1=O	4.84%
CCOc1ccc(S(=O)(=O)Nc2ccc3oc4c(c3c2)CC(C)CC4)cc1 (stereo not given)	33.8%
Cc1cc2nc(-c3ccc(NC(=O)c4cc5ccccc5o4)cc3)oc2cc1C	98.1%
COC(=O)c1c(NC(=O)C(C)Oc2ccc(Cl)c(C)c2)sc(C)c1C (stereo not given)	24.4%
O=C(O)c1ccc(Cn2c(SCc3ccc(F)cc3)nc3ccncc32)cc1	0.974%
COc1ccc(N2CCN(S(=O)(=O)c3cc(Br)cnc3N)CC2)cc1	19.7%
COc1ccccc1NS(=O)(=O)c1ccc(C)c(C(=O)NCC(c2ccco2)N(C)C)c1 (stereo not given)	-6.15%
O=C(NC1CCC(O)CC1)c1ccccc1OCc1ccc(F)cc1 (stereo not given)	-22.6%
CSc1ncnc2c1ncn2CCCNCC1CCCCC1	8.49%
COc1cc2[nH]c(=O)n(Cc3ccc(C(=O)NCc4ccc(C)cc4)cc3)c(=O)c2cc1OC	-0.48%
CCOc1ccccc1Nc1nnc(SCc2ccc(C(=O)OC)o2)s1	-61.9% (active)
Cc1c(NC(=S)NC(=O)CCc2ccccc2)c(=O)n(-c2ccccc2)n1C	-11.5%
COc1ccc(NC(=O)Nc2cccc(-c3noc(C)n3)c2)cc1	-15.1%
COc1ccc(N2C(=O)CSC23C(=O)N(Cc2cccc(F)c2)c2ccccc23)cc1Cl (stereo not given)	-38.5%
CN(CC(=O)O)S(=O)(=O)c1ccc2oc3ccccc3c2c1	-8.55%
COc1cccc(N2CC(NC(=O)/C=C\c3ccccc3)CC2=O)c1 (stereo not given)	81.9%
CCCNC(=O)N1CCC2(CC1)CN(C(=O)CN1CCOCC1)[C@H](CO)c1[nH]c3cc(OC)ccc3c12	0.475%
Cc1scc(C(=O)NNC(=S)NCc2ccccc2)c1C	-63.5% (active)
O=C(CC1N=C2c3ccccc3N=C(SCc3cccc(Cl)c3)N2C1=O)NCc1ccc2c(c1)OCO2 (stereo not given)	-15.6%
COc1cc(NC(=O)C2CC(c3ccccc3O)=NO2)c(OC)cc1Cl (stereo not given)	0.764%

SMILES	activity change, negative = inhibition
CCCn1nnnc1NCc1ccc(OC)cc1	-30.2%
CCc1nc2c(cnn2-c2ccc(C)cc2)c(=O)n1-c1ccc(C)cc1	-37.2%
CCOc1ccc(Nc2oc(/C=C/c3ccc(F)cc3)nc2C#N)cc1	11.4%
Cc1ccc2ncc(C(=O)Nc3ccc(OC(F)(F)F)cc3)c(=O)n2c1	19.1%
Cc1ccc(S(=O)(=O)Nc2ccc3ncccc3c2)cc1	-97.8% (active)
COC(=O)c1ccc(CSc2nnc(NC(C)C)s2)cc1	-2.57%
O=[N+]([O-])c1ccc(N/N=C2/CCCCC2c2ccccn2)c([N+](=O)[O-])c1 (stereo not given)	4.73%
CCN1CCN(c2nc(Nc3cc(OC)ccc3OC)nc(Nc3cc(OC)ccc3OC)n2)CC1	-64.4% (active)
Cc1nc(N2CCOCC2)sc1C(=O)NN	0%
COc1ccc(S(=O)(=O)NCc2cccn2Cc2cccc(C)c2)cc1	-4.02%
Cc1ccc(C)c(N2CCN(C(=O)Cn3nc(C)c4sc5ccccc5c4c3=O)CC2)c1	23.4%
CC(=O)N1c2ccc(S(=O)(=O)NCCC(=O)N(C)C3CCCCC3)cc2CC1C (stereo not given)	-39.5%
CC(C)(C)CC(C)(C)NCC(O)COCCOc1ccc(Br)cc1 (stereo not given)	-100% (active)
N#CCCN(CCC#N)c1nnc(-c2ccccc2)s1	3.02%
COc1ccc(-c2nc3scc(CCNS(=O)(=O)c4cc(F)ccc4OC)n3n2)cc1OC	34.6%
C#CCN(C[C@H]1[C@H](OC(=O)NC2CCCC2)[C@H](OC(=O)NC2CCCC2)C[C@H]2C(=O)N(c3ccccc3)C(=O)[C@@H]12)S(=O)(=O)c1ccc(C)cc1	-6.21%
CCc1cccc(NC(=O)COC(=O)C2CCN(c3ccc(C(F)(F)F)cn3)CC2)c1	-14.3%
CC(C)CNc1cccc2c1S(=O)(=O)N[C@H](CC(C)C)CO2	-24.9%
Cc1nnc2n1N=C(c1ccc3c(c1)NC(=O)CO3)CS2	58.6%
Cc1cc(C)cc(OCC(=O)OCC(=O)NC2CCCC2)c1	0%
Cc1cccnc1C(NC(=O)C1CCN(Cc2ccc(Cl)c(Cl)c2)CC1)c1ccc(Cl)cc1 (stereo not given)	-88.1% (active)
CSc1ccc(Cl)c(C(=O)OCC(=O)N2CCNC2=O)c1	-17%
CN(C)C1=NC[C@H](Cc2ccccc2)N1CCc1ccc(F)cc1	-5.86%
Cc1cccc(N=C2SC(C)CN2C(=O)CN2C(=O)NC3(CCCC3)C2=O)c1 (stereo not given)	0.641%

SMILES	activity change, negative = inhibition
Cc1nonc1C1CCCN1Cc1nc(-c2ccc(F)cc2F)oc1C (stereo not given)	-69.4% (active)
CC[C@@H](C)[C@H](NC(=O)CCc1c(C)c2cc3c4c(oc3c(C)c2oc1=O)CCCC4)C(=O)O	-33.8%
COc1ccc(CCNC(=O)C(=O)NCC(c2ccco2)S(=O)(=O)c2cccs2)cc1OC (stereo not given)	0.563%
CN(C(=O)CSc1nc2ccccc2n1Cc1ccccc1C#N)c1ccccc1	-3.45%
Cc1ccc(NC(=O)Nc2sc3nc4n(c(=O)c3c2C)CCC(C)CC4)c(Cl)c1 (stereo not given)	-0.215%
Cc1ccc(NC(=O)CCCNC(=O)c2ccc(Cl)cc2)cc1S(=O)(=O)N1CCCCC1	-15.5%
Cc1cc(C)cc(NC(=O)CSc2oc(-c3ccccc3)nc2S(=O)(=O)c2ccc(Cl)cc2)c1	-2.05%
COc1ccccc1CNS(=O)(=O)c1cc(Br)cc2c1N(C(C)=O)C(C)C2 (stereo not given)	-27.7%
Cc1ccc(S(=O)(=O)N(C)C)cc1NC(=O)COC(=O)c1c(C)noc1C	-108% (active)
CCCCN1C(N)=NC[C@@H]1CC1CCCCC1	-18.4%
CC(=O)Nc1ccc(NC(=O)CSc2nnc3c4cc(Br)ccc4n(C)c3n2)cc1	38.8%
CC12CCC(C(=O)N(NC(=O)c3ccccc3O)C1=O)C2(C)C (stereo not given)	-81.2% (active)
Cc1cccc(N=C2NC(=O)/C(=C/c3cn(C)c4ccccc34)S2)c1	-80% (active)
O=C(NCCc1ccccc1)c1ccc2c(c1)N(Cc1ccc(F)cc1)C(=O)c1ccccc1S2(=O)=O	10.3%
CCOC(=O)c1ccc(NC(=O)C2CCN(S(=O)(=O)c3ccc4c(c3)CCCC(=O)N4)CC2)cc1	-34.6%
Cc1nc(N2CCCCC2)sc1C=O	-68.8% (active)
CC(=O)c1ccc(S(=O)(=O)NCCC(=O)N2CCN(c3ccccn3)CC2)cc1	60.8%
Cc1cc(C)n(-c2nc(SCC(=O)N3CCCC3)c3c4c(sc3n2)CCCC4)n1	-63.6% (active)
COc1ccc(CNC(=O)c2cc3c(=O)[nH]c4ccc(C)cc4c3s2)c(OC)c1	-17.4%
CC(C)CNc1ncnc2c1cnn2Cc1ccc(Cl)cc1	-30.5%
CCCCCC1CCC(c2nnc(SCC(C)=O)o2)CC1 (stereo not given)	-99.8% (active)
Cc1ccc(-n2c(SCC(=O)Nc3cccc(F)c3)nc3c(oc4ccccc43)c2=O)cc1C	-8.05%
Fc1ccc(CN2CCc3nc(Nc4ccccc4)ncc3C2)cc1F	-18.4%
COc1ccc(NC(=O)CN(C)C(=O)c2n[nH]c3ccccc23)cc1	5.1%

SMILES	activity change, negative = inhibition
COCn1c(C(O)c2ccccc2)cc2ccccc21 (stereo not given)	3.56%
Cc1ccc(C)c(Cn2c(=O)n(CCC(=O)NCc3ccc4c(c3)OCO4)c(=O)c3sccc32)c1	-25.1%
Cc1cc(C)cc(NC(=O)CSc2nc(=O)n(CCN3CCOCC3)c3c2CCC3)c1	14.5%
COC(=O)c1ccc(NC(=O)CN(c2ccc(C)cc2)S(=O)(=O)c2c(C)n[nH]c2C)cc1	30%
CSc1ccc(CCNC(=O)c2ccc3c(c2)nc2n3CCOC2)cc1	11.7%
CCOC(=O)C1CCN(C(=O)CSc2c3c(nc4ccc(Cl)cc24)CCCC3)CC1	92.3%
CC(C)Sc1oc(-c2cccs2)nc1S(=O)(=O)c1ccc(Cl)cc1	0.0343%
CC1CCCN(Cc2c(O)ccc3c(=O)c(Oc4ccc(C(C)(C)C)cc4)c(C(F)(F)F)oc23)C1 (stereo not given)	-38.5%
Cc1ccc(C)c(S(=O)(=O)n2nc(C)c(S(=O)(=O)N3CCC(C)CC3)c2C)c1	-3.95%
Cc1ccc(NC(=O)Nc2nnc(-c3ccncc3)s2)cc1	-99.3% (active)
Cc1cc2c(cc1C)[n+](C)cn2CC(O)COCC1CC=CCC1 (stereo not given)	-71.1% (active)
Cc1oc2c(F)c(F)c(F)c(F)c2c1S(=O)(=O)Nc1cccc(C(F)(F)F)c1	-97.8% (active)
COc1cc(OC)cc(C(=O)N[C@H](C(=O)Nc2nc3ccccc3[nH]2)C(C)C)c1	-77% (active)
CCOc1ccc(CNC(=O)C2CCCN(c3nnc(C)c4c(C)n(-c5ccccc5)nc34)C2)cc1 (stereo not given)	-67.7% (active)
CC(C)NC(=O)C(=O)NCCCOC(C)C	-7.97%
CCOC(=O)c1c(S(=O)(=O)N2CCCC(C(=O)NCc3cccc(C)c3)C2)c(C)n(C)c1C (stereo not given)	-0.309%
CCOC(=O)c1ccc(N2C(=O)c3n[nH]c(-c4ccco4)c3C2c2ccc(O)cc2)cc1 (stereo not given)	-8.9%
CC(C)CCOc1ccc(C(=O)C[N+]2(C)CCOCC2)cc1	-4.43%
CCC(C)(C)NC(=O)CN(C(=O)C(=O)Nc1ccc2c(c1)OCCO2)C(C)(C)CC	21.3%
CCC(=O)N1CCc2cc(S(=O)(=O)NC(Cc3ccccc3)C(=O)NCc3ccc(C)cc3)ccc21 (stereo not given)	5.04%
CCN(CC(=O)Nc1c(F)cccc1F)C(=O)c1ccc(S(=O)(=O)N2CCCCC2)cc1	-16.4%
Cc1ccc(C(C)(C)C)c(OCCCCN2CCCC2)c1	-65.6% (active)
Cc1ccnc(NC(=O)C2CCN(S(=O)(=O)c3c(C)c(C)cc(C)c3C)CC2)c1	-4.39%
